Inconclusive results are not listed. Active and inactive are the calls of the source. The calls were made as follows, unless noted: active = hit-call score of the fitted dose curve at least 0.9, where 1 is the maximum; inactive = score below 0.9.
Experiments:
[1] = target: human Vitamin D Receptor (VDR), VDR (gene 7421) (UniProt P11473); assay: ATG_VDR_TRANS: Attagene TRANS-FACTORIAL HepG2 Assay for human Vitamin D Receptor (VDR) (AID 2283022; active = hit-call score of the fitted dose curve at least 0.9, where 1 is the maximum)
Sequence of human Vitamin D Receptor (VDR), VDR (gene 7421) (P11473 whole entry, looked up, the tested form may be a part): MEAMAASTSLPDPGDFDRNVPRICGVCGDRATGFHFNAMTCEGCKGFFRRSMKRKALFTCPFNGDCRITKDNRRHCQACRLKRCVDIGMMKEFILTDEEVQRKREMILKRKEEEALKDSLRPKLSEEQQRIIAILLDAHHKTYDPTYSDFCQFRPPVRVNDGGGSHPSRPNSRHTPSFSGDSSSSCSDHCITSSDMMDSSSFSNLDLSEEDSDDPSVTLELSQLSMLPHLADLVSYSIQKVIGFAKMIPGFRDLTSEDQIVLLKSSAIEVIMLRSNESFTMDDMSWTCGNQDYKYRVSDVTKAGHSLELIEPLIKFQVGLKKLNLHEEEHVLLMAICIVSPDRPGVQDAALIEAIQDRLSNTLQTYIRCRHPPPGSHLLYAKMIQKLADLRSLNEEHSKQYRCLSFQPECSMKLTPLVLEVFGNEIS
Method in brief: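 HepG2 cells were transiently transfected with multiple GAL4-UAS reporter units, so signal reflects exogenous chimeric receptor-Gal4 activity. After 24 h compound exposure, reporter mRNA was measured by RT-PCR, fluorescent labelling and capillary electrophoresis, fitted for gain of signal versus DMSO.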

[2] = BSK_3C_SRB: Viability Assessment in the BioMAP Diversity Plus: 3C Assay (AID 2283023); conditions: primary human endothelial cells (HUVEC);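 also: fitted both ways against DMSO so a hit may be signal rise or drop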
Method in brief: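 Primary human umbilical vein endothelial cells in the 3C system were read 24 h after compound dosing. Total protein was stained with 0.1% sulforhodamine B after 10% TCA fixation and read at 560 nm, with bidirectional fitting against DMSO as baseline.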

[3] = read-out: Matrix Metallopeptidase 1 (MMP1), MMP1 (gene 4312); assay: BSK_BE3C_MMP1: BioMAP Diversity Plus: BE3C Assay for Matrix Metallopeptidase 1 (MMP1) Biomarker Activity (AID 2283024); conditions: primary human bronchial epithelial cells; actives raise or lower the signal
Method in brief: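 Human primary bronchial epithelial cells (BE3C system) dosed for 24 h; MMP-1 quantified by ELISA. Bidirectional fit against DMSO; cytotoxicity tracked in parallel cultures by SRB total-protein staining.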

[4] = BSK_3C_Vis: BioMAP Diversity Plus: 3C Assay for Morphology Visualization (AID 2283025); conditions: primary human endothelial cells (HUVEC);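 also: fitted both ways so gain or loss versus DMSO counts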;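 as to AC50: light microscopy image of cell morphology used as background control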
Method in brief: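 Human umbilical vein endothelial cell morphology was inspected by light microscopy 24 h after chemical dosing; scored bidirectionally relative to DMSO.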

[5] = read-out: Pselectin, SELP (gene 6403); assay: BSK_4H_Pselectin: BioMAP Diversity Plus: 4H Assay for Pselectin Biomarker Activity (AID 2283026); conditions: primary human endothelial cells (HUVEC); actives raise or lower the signal
Method in brief: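 Primary human umbilical vein endothelial cells were treated 24 h, and cell-surface P-selectin was then quantified by ELISA. Bidirectional fit versus DMSO; cytotoxicity checked in parallel cultures by SRB total-protein staining.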

[6] = BSK_4H_SRB: Viability Assessment in the BioMAP Diversity Plus: 4H Assay (AID 2283027); conditions: primary human endothelial cells (HUVEC);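 as to AC50: curves fitted both ways versus DMSO so AC50 may be loss or gain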
Method in brief: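 Absorbance at 560 nm of SRB-stained total protein served as the viability read-out in confluent primary human umbilical vein endothelium 24 h after chemical treatment. Curves were fitted bidirectionally against DMSO as negative control.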

[7] = BSK_BE3C_SRB: Viability Assessment in the BioMAP Diversity Plus: BE3C Assay (AID 2283028); conditions: primary human bronchial epithelial cells;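 as to AC50: fitted both ways so AC50 may mark signal gain or loss versus DMSO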
Method in brief: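 Human primary bronchial epithelial cells were exposed to test chemicals for 24 h. Total protein in parallel cultures was then measured by staining with 0.1% sulforhodamine B after 10% TCA fixation, with absorbance read at 560 nm. Activity was fitted bidirectionally against DMSO.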

[8] = read-out: Urokinase-type plasminogen activator receptor (uPAR), PLAUR (gene 5329); assay: BSK_4H_uPAR: BioMAP Diversity Plus: 4H Assay for Urokinase-type plasminogen activator receptor (uPAR) Biomarker Activity (AID 2283030); conditions: primary human endothelial cells (HUVEC); actives raise or lower the signal
Method in brief: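 Primary human umbilical vein endothelial cells were exposed to chemical for 24 h before cell-surface uPAR was quantified by ELISA. Activity was fitted bidirectionally against the DMSO negative control baseline.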

[9] = read-out: Vascular endothelial growth factor receptor 2 (Homo sapiens) (UniProt P35968); assay: BSK_4H_VEGFRII: BioMAP Diversity Plus: 4H Assay for Vascular endothelial growth factor receptor 2 (VEGFR2) Biomarker Activity (AID 2283031); conditions: primary human endothelial cells (HUVEC); actives raise or lower the signal;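 as to AC50: cell-surface VEGFR2 protein level quantified by ELISA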
Method in brief: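 Primary human umbilical vein endothelial cells in the BioMAP 4H system were dosed with test chemical, and 24 h later VEGFRII was measured by ELISA. Activity was fitted bidirectionally against DMSO as negative control and baseline.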

[10] = read-out: Human Leukocyte Antigen - DR isotype (HLADR), HLA-DRA (gene 3122); assay: BSK_BE3C_HLADR: BioMAP Diversity Plus: BE3C Assay for Human Leukocyte Antigen - DR isotype (HLADR) Biomarker Activity (AID 2283032); conditions: primary human bronchial epithelial cells; actives raise or lower the signal
Method in brief: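 Human primary bronchial epithelial cells (BE3C system) exposed to compound for 24 hours; cell-surface HLA-DR measured by ELISA, fitted bidirectionally relative to DMSO. Total protein by SRB in parallel cultures tracked cytotoxicity.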

[11] = read-out: Vascular cell adhesion molecule 1 (VCAM1), VCAM1 (gene 7412); assay: BSK_4H_VCAM1: BioMAP Diversity Plus: 4H Assay for Vascular cell adhesion molecule 1 (VCAM1) Biomarker Activity (AID 2283033); conditions: primary human endothelial cells (HUVEC); actives raise or lower the signal
Method in brief: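 Primary human umbilical vein endothelial cells, 4H stimulation system, treated for 24 h; cell-surface VCAM-1 quantified by ELISA. Bidirectional fitting against DMSO; cytotoxicity tracked by SRB total-protein staining in parallel cultures.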

[12] = read-out: Interferon-gamma inducible Protein 10 (IP10), CXCL10 (gene 3627); assay: BSK_BE3C_IP10: BioMAP Diversity Plus: BE3C Assay for Interferon-gamma inducible Protein 10 (IP10) Biomarker Activity (AID 2283034); conditions: primary human bronchial epithelial cells; actives raise or lower the signal
Method in brief: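 Primary human bronchial epithelial cells, with IP-10 measured by ELISA 24 hours after chemical dosing. Bidirectional fit against DMSO; cytotoxicity checked by SRB total protein staining in parallel cultures.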

[13] = read-out: Monokine induced gamma interferon (MIG), CXCL9 (gene 4283); assay: BSK_BE3C_MIG: BioMAP Diversity Plus: BE3C Assay for Monokine induced gamma interferon (MIG) Biomarker Activity (AID 2283035); conditions: primary human bronchial epithelial cells; actives raise or lower the signal
Method in brief: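 MIG level was determined by ELISA after 24 h chemical treatment of primary human bronchial epithelial cells. Values were fitted bidirectionally with DMSO as the negative control and activity baseline.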

[14] = read-out: Transforming growth factor beta 1 (TGFb1), TGFB1 (gene 7040); assay: BSK_BE3C_TGFb1: BioMAP Diversity Plus: BE3C Assay for Transforming growth factor beta 1 (TGFb1) Biomarker Activity (AID 2283036); conditions: primary human bronchial epithelial cells; actives raise or lower the signal
Method in brief: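 Primary human bronchial epithelial cells dosed with chemical; TGF-b1 measured by ELISA 24 h after dosing. Bidirectional curve fitting against DMSO negative control; SRB total-protein staining in parallel cultures gauged cytotoxicity.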

[15] = read-out: Plasminogen activator inhibitor-1 (PAI1), SERPINE1 (gene 5054); assay: BSK_BE3C_PAI1: BioMAP Diversity Plus: BE3C Assay for Plasminogen activator inhibitor-1 (PAI1) Biomarker Activity (AID 2283037); conditions: primary human bronchial epithelial cells; actives raise or lower the signal
Method in brief: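 Primary human bronchial epithelial cells (BE3C system) exposed 24 h; PAI-1 quantified by ELISA. Parallel sulforhodamine B staining of total protein flags cytotoxicity. Bidirectional fit versus DMSO.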

[16] = read-out: urokinase plasminogen activator (uPA), PLAU (gene 5328); assay: BSK_BE3C_uPA: BioMAP Diversity Plus: BE3C Assay for urokinase plasminogen activator (uPA) Biomarker Activity (AID 2283038); conditions: primary human bronchial epithelial cells; actives raise or lower the signal
Method in brief: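 Human primary bronchial epithelial cells were exposed to chemical for 24 h, then uPA levels were measured by ELISA. Responses were fitted bidirectionally against DMSO as negative control and baseline. Parallel SRB staining of total protein gauged overt cytotoxicity.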

[17] = read-out: Interleukin-6 (IL6), IL6 (gene 3569); assay: BSK_CASM3C_IL6: BioMAP Diversity Plus: CASM3C Assay for Interleukin-6 (IL6) Biomarker Activity for (AID 2283040); conditions: primary human coronary artery smooth muscle cells; actives raise or lower the signal
[18] = read-out: Tissue plasminogen activator (tPA), PLAT (gene 5327); assay: BSK_BE3C_tPA: BioMAP Diversity Plus: BE3C Assay for Tissue plasminogen activator (tPA) Biomarker Activity (AID 2283041); conditions: primary human bronchial epithelial cells; actives raise or lower the signal
Method in brief: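 Primary human bronchial epithelial cells in the BE3C system, exposed to compound for 24 h. tPA was quantified by ELISA; DMSO served as baseline, with gain or loss of signal fitted. Cytotoxicity checked in parallel cultures by SRB total-protein staining.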

[19] = read-out: Urokinase-type plasminogen activator receptor (uPAR), PLAUR (gene 5329); assay: BSK_BE3C_uPAR: BioMAP Diversity Plus: BE3C Assay for Urokinase-type plasminogen activator receptor (uPAR) Biomarker Activity (AID 2283039); conditions: primary human bronchial epithelial cells; actives raise or lower the signal
Method in brief: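 Primary human bronchial epithelial cells dosed for 24 h; uPAR quantified by ELISA with bidirectional fitting against DMSO. Overt cytotoxicity assessed in parallel cultures by SRB total-protein staining (0.1% SRB, 560 nm).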

[20] = read-out: Thrombomodulin, THBD (gene 7056); assay: BSK_3C_Thrombomodulin: BioMAP Diversity Plus: 3C Assay for Thrombomodulin Biomarker Activity (AID 2283029); conditions: primary human endothelial cells (HUVEC); actives raise or lower the signal
Method in brief: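 Human umbilical vein endothelial cells were exposed to chemicals for 24 h; cell-surface thrombomodulin quantified by ELISA, with bidirectional fitting against DMSO baseline.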

Measured: AC50

Cc1ccc(Nc2ccc(O)c3c2C(=O)c2ccccc2C3=O)cc1
not listed: [19] | [20]
inactive: all other assays above

CC(c1cc2ccccc2s1)N(O)C(N)=O (stereo unspecified)
inactive: [1]

BrC1CCC(Br)C(Br)CCC(Br)C(Br)CCC1Br (stereo unspecified)
active: [2] 4.73 µM | [3] 1.16 µM | [4] 8.03 µM | [5] 2.57 µM | [6] 4.73 µM | [8] 4.6 µM | [9] 2.62 µM | [10] 1.49 µM | [11] 2.95 µM | [12] 1.55 µM
inactive: [1] | [7] | [13] | [14] | [15] | [16] | [19] | [17] | [18]

CC(C)(C#N)c1cc(Cn2cncn2)cc(C(C)(C)C#N)c1
inactive: [1]

O=C=NC1CCC(CC2CCC(N=C=O)CC2)CC1 (stereo unspecified)
active: [4] 37.5 µM
not listed: [20]
inactive: all other assays above

NCCCCCCN
inactive: [1]

CCCC(=O)C(C)=O
inactive: [1]

C=C(C)[C@@H]1CCC2=CC(=O)C[C@@H](C)[C@]2(C)C1
inactive: [1]

C=COCCOCCOCCOC=C
inactive: [1]

c1cc(C(c2ccc(OCC3CO3)cc2)c2ccc(OCC3CO3)cc2)ccc1OCC1CO1 (stereo unspecified)
inactive: [1]

C=C(C)C(=O)O[C@H]1C[C@@H]2CC[C@@]1(C)C2(C)C
active: [2] 13.8 µM | [3] 20 µM | [4] 12.5 µM | [5] 11.3 µM | [6] 10.9 µM | [7] 34.7 µM | [8] 9.5 µM | [9] 5.29 µM | [10] 20 µM | [11] 10.1 µM | [12] 33.2 µM | [13] 30.4 µM | [14] 26.4 µM | [15] 20 µM | [16] 20 µM | [19] 32.2 µM | [17] 13 µM | [18] 20 µM
inactive: [1]

O=C(O)C[C@H](O)C[C@H](O)/C=C/c1c(C2CC2)nc2ccccc2c1-c1ccc(F)cc1
active: [2] 0.0713 µM | [4] 3.47 µM | [5] 0.152 µM | [6] 0.847 µM | [10] 0.028 µM | [16] 1.7 µM | [17] 0.0041 µM | [18] 0.0843 µM
not listed: [19]
inactive: all other assays above

CCN(CC)c1ccc(C(=C2C=CC(=[N+](CC)CC)C=C2)c2ccc(S(=O)(=O)O)cc2S(=O)(=O)[O-])cc1
inactive: [1]

CC(C)=CCC[C@](C)(O)[C@@H]1CC=C(C)CC1
inactive: [1]

C[C@H]1C[C@H]2[C@@H]3CCC4=CC(=O)C=C[C@]4(C)[C@@]3(F)[C@@H](O)C[C@]2(C)[C@@]1(O)C(=O)COP(=O)(O)O
inactive: [1]

CCCCOCCOCCSC#N
inactive: [1]

O=C(COc1ccc(Cl)cc1)N1CCN(Cc2ccc3c(c2)OCO3)CC1
inactive: [1]
